Data published in PubChem BioAssay (EPA / NIEHS).
Where “and” joins values, the source holds several entries; their conditions need not be identical. Equal values may be shown once. Some compounds were tested as several samples or in several runs, with calls that do not always agree. Calls of active or inactive are those of the source. The calls were made as follows: active = hit-call score of the fitted dose curve at least 0.9, where 1 is the maximum; inactive = score below 0.9.

How the values were obtained:
[1] = read-out: Matrix Metallopeptidase 1 (MMP1), MMP1 (gene 4312); assay: BSK_hDFCGF_MMP1: BioMAP Diversity Plus: hDFCGF Assay for Matrix Metallopeptidase 1 (MMP1) Biomarker Activity (AID 2283064); conditions: primary human foreskin fibroblasts; actives raise or lower the signal
In short: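 Human foreskin fibroblasts exposed to chemical for 24 h; MMP1 detected by ELISA, with DMSO as baseline for bidirectional fitting.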

[2] = read-out: Intercellular Adhesion Molecule 1 (ICAM1), ICAM1 (gene 3383); assay: BSK_KF3CT_ICAM1: BioMAP Diversity Plus: KF3CT Assay for Intercellular Adhesion Molecule 1 (ICAM1) Biomarker Activity (AID 2283067); conditions: primary human keratinocytes with fibroblasts; actives raise or lower the signal
In short: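 Human keratinocyte plus foreskin fibroblast primary co-culture was exposed to chemical for 24 h. ICAM-1 was then quantified by ELISA, and the data were fit bidirectionally against DMSO as the negative control and baseline.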

[3] = read-out: Interferon-gamma inducible Protein 10 (IP10), CXCL10 (gene 3627); assay: BSK_KF3CT_IP10: BioMAP Diversity Plus: KF3CT Assay for Interferon-gamma inducible Protein 10 (IP10) Biomarker Activity (AID 2283068); conditions: primary human keratinocytes with fibroblasts; actives raise or lower the signal
In short: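 Signal is secreted/surface IP-10 by ELISA in a human primary skin co-culture of keratinocytes and foreskin fibroblasts, taken 24 h post-dosing; DMSO served as negative control.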

[4] = BSK_KF3CT_SRB: Viability Assessment in the BioMAP Diversity Plus: KF3CT Assay (AID 2283069); conditions: primary human keratinocytes with fibroblasts;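 also: read 24 h after compound addition; fitted for both signal gain and loss against DMSO baseline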
In short: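 Overt cytotoxicity is assessed as total protein by sulforhodamine B staining in parallel human skin co-cultures at 24 h after dosing. DMSO serves as negative control and baseline.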

[5] = read-out: Interleukin-1 alpha (IL1a), IL1A (gene 3552); assay: BSK_KF3CT_IL1a: BioMAP Diversity Plus: KF3CT Assay for Interleukin-1 alpha (IL1a) Biomarker Activity (AID 2283070); conditions: primary human keratinocytes with fibroblasts; actives raise or lower the signal
In short: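 Readout is IL-1a level by ELISA, compared bidirectionally with DMSO as baseline. Cells: human keratinocytes co-cultured with foreskin fibroblasts, harvested 24 h post-dose.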

[6] = read-out: TIMP metallopeptidase inhibitor 2 (TIMP2), TIMP2 (gene 7077); assay: BSK_KF3CT_TIMP2: BioMAP Diversity Plus: KF3CT Assay for TIMP metallopeptidase inhibitor 2 (TIMP2) Biomarker Activity (AID 2283071); conditions: primary human keratinocytes with fibroblasts; actives raise or lower the signal
In short: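 ELISA readout of TIMP-2 in keratinocyte plus foreskin fibroblast co-cultures (human skin primary cells), 24 h post-dose. Gain or loss of signal fitted relative to DMSO.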

[7] = read-out: C-C motif chemokine 2 (Homo sapiens) (UniProt P13500); assay: BSK_KF3CT_MCP1: BioMAP Diversity Plus: KF3CT Assay for Monocyte Chemoattractant Protein 1 (MCP1/CCL2) Biomarker Activity (AID 2283073); conditions: primary human keratinocytes with fibroblasts; actives raise or lower the signal
In short: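 Human keratinocyte plus foreskin fibroblast primary co-culture exposed to chemical for 24 h. MCP-1 levels measured by ELISA. Bidirectional curve fitting relative to DMSO negative control as baseline.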

[8] = read-out: Matrix Metallopeptidase 9 (MMP9), MMP9 (gene 4318); assay: BSK_KF3CT_MMP9: BioMAP Diversity Plus: KF3CT Assay for Matrix Metallopeptidase 9 (MMP9) Biomarker Activity (AID 2283074); conditions: primary human keratinocytes with fibroblasts; actives raise or lower the signal;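 as to AC50: MMP9 protein level quantified by ELISA in the co-culture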
In short: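 Values come from bidirectional fitting relative to DMSO of MMP-9 levels, which were measured by ELISA. Measurements were taken 24 h after chemical dosing of a keratinocyte and foreskin fibroblast co-culture.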

[9] = read-out: urokinase plasminogen activator (uPA), PLAU (gene 5328); assay: BSK_KF3CT_uPA: BioMAP Diversity Plus: KF3CT Assay for urokinase plasminogen activator (uPA) Biomarker Activity (AID 2283075); conditions: primary human keratinocytes with fibroblasts; actives raise or lower the signal
In short: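 Values derive from bidirectional fitting against DMSO controls. Keratinocyte/foreskin fibroblast co-cultures received chemical; 24 h later uPA was detected by ELISA, with SRB total-protein staining in parallel wells for overt cytotoxicity.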

[10] = read-out: Transforming growth factor beta 1 (TGFb1), TGFB1 (gene 7040); assay: BSK_KF3CT_TGFb1: BioMAP Diversity Plus: KF3CT Assay for Transforming growth factor beta 1 (TGFb1) Biomarker Activity (AID 2283072); conditions: primary human keratinocytes with fibroblasts; actives raise or lower the signal
In short: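 Read-out: ELISA for TGF-b1 in keratinocyte/foreskin fibroblast human skin co-culture, 24 h after dosing; bidirectional curve fit vs DMSO baseline; gain or loss of signal scored.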

C=CCOCC(O)CCl (stereo unspecified)
outcome [1]: inactive
outcome [2]: inactive
outcome [3]: inactive
outcome [4]: inactive
outcome [5]: inactive
outcome [6]: inactive
outcome [7]: inactive
outcome [8]: inactive
outcome [9]: inactive

C=CC(=O)OCC(Br)CBr (stereo unspecified)
AC50 [1]: 11.8 µM (active)
AC50 [2]: 25.2 µM (active)
AC50 [3]: 30 µM (active)
AC50 [4]: 33.8 µM (active)
AC50 [5]: 32.2 µM (active)
AC50 [6]: 32 µM (active)
AC50 [10]: 5.81 µM (active)
outcome [7]: inactive
AC50 [8]: 28.1 µM (active)
AC50 [9]: 34.1 µM (active)

CC(C)(c1cc(Br)c(OCCO)c(Br)c1)c1cc(Br)c(OCCO)c(Br)c1
outcome [1]: inactive
AC50 [2]: 16.2 µM (active)
AC50 [3]: 9.81 µM (active)
AC50 [4]: 9.41 µM (active)
AC50 [5]: 12.1 µM (active)
AC50 [6]: 16.2 µM (active)
AC50 [10]: 6.03 µM (active)
AC50 [7]: 16.2 µM (active)
AC50 [8]: 7.47 µM (active)
AC50 [9]: 16.2 µM (active)

COc1ccc2nc(N)sc2c1
outcome [1]: inactive
outcome [2]: inactive
outcome [3]: inactive
outcome [4]: inactive
outcome [5]: inactive
outcome [6]: inactive
outcome [10]: inactive
outcome [7]: inactive
outcome [8]: inactive
outcome [9]: inactive

CC1OC1C1CCC2(C)OC2C1 (stereo unspecified)
outcome [1]: inactive
outcome [2]: inactive
outcome [3]: inactive
outcome [4]: inactive
outcome [5]: inactive
outcome [6]: inactive
outcome [10]: inactive
outcome [7]: inactive
outcome [8]: inactive
outcome [9]: inactive

CC(C)C(=O)C(C)C
outcome [1]: inactive
outcome [2]: inactive
outcome [3]: inactive
outcome [4]: inactive
outcome [5]: inactive
outcome [6]: inactive
outcome [10]: inactive
outcome [7]: inactive
outcome [8]: inactive
outcome [9]: inactive

O=C(Nc1ccccc1SSc1ccccc1NC(=O)c1ccccc1)c1ccccc1
outcome [1]: inactive
outcome [2]: inactive
outcome [3]: inactive
outcome [4]: inactive
outcome [5]: inactive
outcome [6]: inactive
outcome [10]: inactive
outcome [7]: inactive
outcome [8]: inactive
outcome [9]: inactive

N#[N+]c1ccc2c(S(=O)(=O)[O-])cccc2c1O
outcome [1]: inactive
outcome [2]: inactive
outcome [3]: inactive
outcome [4]: inactive
outcome [5]: inactive
outcome [6]: inactive
outcome [10]: inactive
outcome [7]: inactive
outcome [8]: inactive
outcome [9]: inactive

CO[Si](OC)(OC)c1ccccc1
outcome [1]: inactive
outcome [2]: inactive
outcome [3]: inactive
outcome [4]: inactive
outcome [5]: inactive
outcome [6]: inactive
outcome [7]: inactive
outcome [8]: inactive
outcome [9]: inactive

C#CC1(O)CC[C@H]2[C@@H]3CCC4=CCCC[C@@H]4[C@H]3CC[C@@]21C (stereo partly specified)
AC50 [1]: 37.5 µM (active)
AC50 [2]: 13.6 µM (active)
AC50 [3]: 34 µM (active)
AC50 [4]: 30.6 µM (active)
AC50 [5]: 31.7 µM (active)
AC50 [6]: 20 µM (active)
AC50 [10]: 25.4 µM (active)
AC50 [7]: 30.9 µM (active)
AC50 [8]: 31.9 µM (active)
AC50 [9]: 35.1 µM (active)

COCc1c(C(C)C)nc(C(C)C)c(/C=C/[C@@H](O)C[C@@H](O)CC(=O)O)c1-c1ccc(F)cc1
outcome [1]: inactive
outcome [2]: inactive
outcome [3]: inactive
outcome [4]: inactive
outcome [5]: inactive
outcome [6]: inactive
outcome [10]: inactive
AC50 [7]: 0.071 µM (active)
outcome [8]: inactive
outcome [9]: inactive

CCCCC(CC)COCC1CO1 (stereo unspecified)
outcome [1]: inactive
outcome [2]: inactive
outcome [3]: inactive
outcome [4]: inactive
outcome [5]: inactive
outcome [6]: inactive
outcome [7]: inactive
outcome [8]: inactive
outcome [9]: inactive

CN1C(=O)N(C)C(O)C1O (stereo unspecified)
outcome [1]: inactive
outcome [2]: inactive
outcome [3]: inactive
outcome [4]: inactive
outcome [5]: inactive
outcome [6]: inactive
outcome [7]: inactive
outcome [8]: inactive
outcome [9]: inactive

O=C(Cl)c1cc(C(=O)Cl)cc(C(=O)Cl)c1
AC50 [1]: 31.9 µM (active)
AC50 [2]: 30.8 µM (active)
AC50 [3]: 35 µM (active)
AC50 [4]: 33.2 µM (active)
AC50 [5]: 33.8 µM (active)
AC50 [6]: 25.2 µM (active)
AC50 [10]: 28.2 µM (active)
AC50 [7]: 30.1 µM (active)
AC50 [8]: 32.3 µM (active)
AC50 [9]: 30.9 µM (active)

O=c1c2ccccc2oc2ccccc12
outcome [1]: inactive
outcome [2]: inactive
outcome [3]: inactive
outcome [4]: inactive
outcome [5]: inactive
outcome [6]: inactive
outcome [10]: inactive
outcome [7]: inactive
outcome [8]: inactive
outcome [9]: inactive

CCOC(=O)c1ccccc1C(=C1C=C(Br)C(=O)C(Br)=C1)c1cc(Br)c(O)c(Br)c1
AC50 [1]: 4.03 µM (active) and 4.34 µM (active)
AC50 [2]: 5.2 µM (active) and 5.41 µM (active)
AC50 [3]: 3.9 µM (active) and 3.58 µM (active)
AC50 [4]: 3.4 µM (active)
outcome [4]: inactive
AC50 [5]: 3.49 µM (active) and 3.47 µM (active)
AC50 [6]: 3.46 µM (active) and 3.44 µM (active)
AC50 [7]: 3.39 µM (active) and 3.47 µM (active)
AC50 [8]: 3.55 µM (active) and 3.24 µM (active)
AC50 [9]: 3.6 µM (active) and 3.63 µM (active)

CCCCNc1ccc(NCCCC)c2c1C(=O)c1ccccc1C2=O
outcome [1]: inactive
outcome [2]: inactive
outcome [3]: inactive
outcome [4]: inactive
outcome [5]: inactive
outcome [6]: inactive
outcome [10]: inactive
outcome [7]: inactive
outcome [8]: inactive
outcome [9]: inactive

CCCCC/C=C\C/C=C\CCCCCCCC(=O)OC
AC50 [1]: 33.4 µM (active)
AC50 [2]: 31.4 µM (active)
AC50 [3]: 29 µM (active)
AC50 [4]: 31 µM (active)
AC50 [5]: 26.9 µM (active)
AC50 [6]: 30 µM (active)
AC50 [10]: 16.4 µM (active)
AC50 [7]: 28.7 µM (active)
AC50 [8]: 26.7 µM (active)
AC50 [9]: 30.8 µM (active)
